The text below walks through data of PubChem BioAssay (EPA / NIEHS).

Calls of active or inactive are those of the source. The calls were made as follows: active = hit-call score of the fitted dose curve at least 0.9, where 1 is the maximum; inactive = score below 0.9.

The nature of this test: STM_H9_OrnithineISnorm_perc: Stemina devTOX quickPredict H9 human embryonic stem cell (hESC)-based Assay for Ornithine (ORN) Metabolite Biomarker, Normalized (AID 2283712).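 Also: ornithine released into spent medium during last day measured by mass spectrometry.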 From the text:
STM_H9_secretome utilizes undifferentiated H9 cells to measure relative changes in two metabolites, ornithine (ORN) and cystine (CYSS) in the secretome, targeting a critical drop in the ORN/CYSS ratio as a biomarker for developmental toxicity.STM_H9_OrnithineISnorm is one of 10 components calculated in the STM_H9_secretome assay. It measures the integrated area of the endogenous ornithine normalized to the spiked-in isotopically labeled standard and to the median value of the 0.1% DMSO neutral control treatment using UPLC-HRMS technology.Data from the assay component STM_H9_OrnithineISnorm_perc was analyzed at the assay endpoint STM_H9_OrnithineISnorm_perc in the positive analysis fitting direction relative to DMSO as the negative control and baseline of activity. Using a type of binding reporter, gain or loss-of-signal activity can be used to understand relative metabolite change.
H9 hESCs maintained in a pluripotent state were exposed to test compound for 72h with chemical replenishment with media replacement every 24h. Cell-conditioned media from the final 24-h treatment period was collected for analysis of the targeted biomarker, and cell viability of the corresponding cell layer was assessed. The chemical library was tested in blinded fashion. Each test plate included 1uM Methotrexate (MTX; Selleck Chemicals, Houston, Texas) as a positive reference, 5 nM MTX as a negative reference, 0.1% DMSO as the neutral (vehicle) control, and sample-level media blanks.H9 cell-conditioned media from the final 24-h treatment period was collected for analysis of the targeted biomarker and cell viability was measured from the corresponding cell layer. Cell viability was measured using the CellTiter-Fluor assay (Promega, Madison, Wisconsin) based on proteolytic cleavage of a substrate to fluorescent signal proportional to the number of living cells. The cell viability Relative Fluorescence Unit (RFU) was background corrected and normalized to mean RFU of the neutral control (0.1% DMSO). The collected H9-cell-conditioned media samples were processed for targeted biomarker analysis as described (Palmer et al., 2013). Briefly, spent media samples were deproteinized (40% acetonitrile) and processed for UPLC-HRMS. Data acquisition was performed using 4 separate UPLC-HRMS systems, consisting of an Agilent 1290 Infinity LC system (Agilent Technologies) interfaced with an Agilent high-resolution mass spectrometer (models G6520A, G6520B, G6530A, and G6224A). A Waters Acquity UPLC BEH Amide column (2.1mm x 50mm, 1.7lm particle size; Waters, Milford, Massachusetts) maintained at 40C was applied for separation of metabolites using a 6.5min solvent gradient with 0.1% formic acid in water and 0.1% formic acid in acetonitrile (1.0ml/min flow rate). Data were acquired using MassHunter Acquisition software (version B 04.00, Agilent Technologies). The extracted ion chromatogram (EIC) areas for ORN, CYSS, and their respective spike-in C13-standards were determined using the Agilent MassHunter Quantitative Analysis software, version B.05.00 or newer (Agilent Technologies), and data were normalized as described in Palmer et al. (2017).
On to `COc1cc2c(c(OC)c1OC)-c1ccc(OC)c(=O)cc1[C@@H](NC(C)=O)CC2`, for which the concentration at half-maximal activity (AC50) is 0.0159 µM (active).

Turning to `C[C@]12C=CC(=O)C=C1CC[C@H]1[C@@H]3C[C@@H](O)[C@](O)(C(=O)CO)[C@@]3(C)C[C@H](O)[C@@]12F`, the result was inactive. With `CCCC(CCC)C(=O)O`, the half-maximal activity concentration (AC50) was 334 µM (active). As to `CC[C@H](C)C(=O)O[C@H]1C[C@H](O)C=C2C=C[C@H](C)[C@H](CC[C@@H](O)C[C@@H](O)CC(=O)O)[C@H]21`, the result was inactive. Turning to `Cc1ncc([C@@H](CCCCCCc2ccc3c(n2)NCCC3)CC(=O)O)cn1`, the result was inactive. As to `CCCCCCCCCC`, the outcome was inactive. As to `NC(=O)NN=Cc1ccc([N+](=O)[O-])o1`, the outcome was inactive.

As for `Nc1ccn([C@@H]2O[C@H](CO)[C@@H](O)[C@@H]2O)c(=O)n1`, the half-maximal activity concentration (AC50) was 0.235 µM (active). Regarding `Cn1cc[nH]c1=S`, the outcome was inactive. Still for that read-out and setting: with `NC(=O)N1c2ccccc2C=Cc2ccccc21` the entry was “inactive”. On to `CC(C)C(=O)Nc1ccc([N+](=O)[O-])c(C(F)(F)F)c1`, for which the AC50 was 77.1 µM (active).

For `CCCCN1C(=O)[C@@H]([C@H](O)C2CCCCC2)NC(=O)C12CCN(Cc1ccc(Oc3ccc(C(=O)O)cc3)cc1)CC2`, the result was inactive. Turning to `CCN(CC)C(=S)SSC(=S)N(CC)CC`, the AC50 was 0.32 µM (active). On to `Cn1c(=O)c2[nH]cnc2n(C)c1=O`, for which the outcome was inactive. The same measure, in the same setting: then `O=S1(=O)CCCO1`, with “inactive”.

As for `O=C1CN(N=Cc2ccc([N+](=O)[O-])o2)C(=O)N1`, the concentration at half-maximal activity (AC50) was 7.42 µM (active). On to `Cc1nc(-c2ccccn2)ncc1C(=O)Nn1cc(C)c2cc(F)ccc21`, for which the result was inactive.

As to `O=c1[nH]cnc2c1ncn2[C@H]1CC[C@@H](CO)O1`, the result was inactive. For the compound `OCCNCCO`, the outcome was inactive.

With `OC(Cn1cncn1)(Cn1cncn1)c1ccc(F)cc1F`, the outcome was inactive. Take `COS(C)(=O)=O`: the half-maximal activity concentration (AC50) was 71.4 µM (active).

The AC50 is the concentration giving half of the maximal activity seen.
